Measured values from PubChem BioAssay (EPA / NIEHS).
Results filed as inconclusive are left out. Calls of active or inactive are those of the source. The calls were made as follows, unless noted: active = hit-call score of the fitted dose curve at least 0.9, where 1 is the maximum; inactive = score below 0.9.

Legend:
[1] = ATG_PXRE_CIS: Attagene CIS-FACTORIAL HepG2 Assay for human Pregnane X Receptor Element (PXRE) (AID 2282957); conditions: HepG2 Attagene CIS-FACTORIAL PXRE reporter, mRNA; actives raise or lower the signal
Summary of the method: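 After a 24 h chemical incubation, total RNA from transfected HepG2 cells was reverse-transcribed and reporter cDNA amplified, FAM-labeled, HpaI-digested and sized by capillary electrophoresis. DMSO served as baseline for bidirectional curve fitting.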

[2] = ATG_PPRE_CIS: Attagene CIS-FACTORIAL HepG2 Assay for human Peroxisome Proliferator-activated Response Element (PPRE) (AID 2282958); conditions: HepG2 PPRE cis-element reporter, Attagene transcription factor profiling; actives raise or lower the signal
Summary of the method: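 Endogenous PPRE-driven transcription is measured in HepG2 cells carrying transfected multi-reporter constructs. Reporter transcripts are quantified by RT-PCR, HpaI digestion and capillary electrophoresis 24 h after dosing. DMSO baseline, bidirectional fit.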

[3] = ATG_RORE_CIS: Attagene CIS-FACTORIAL HepG2 Assay for human RAR-related Orphan Receptor Element (RORE) (AID 2282959); conditions: HepG2 Attagene cis-factorial RORE reporter, mRNA; actives raise or lower the signal
Summary of the method: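 RORE reporter transcripts reflecting endogenous factor activity were read after 24 h compound exposure of transfected HepG2 cells, using reverse transcription, PCR, fluorescent labelling and capillary electrophoresis sizing. Gain or loss fitted against DMSO.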

[4] = ATG_Sox_CIS: Attagene CIS-FACTORIAL HepG2 Assay for human SRY-box transcription factor (SOX) (AID 2282960); conditions: HepG2 Attagene cis-factorial SOX reporter, mRNA; actives raise or lower the signal
Summary of the method: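 Reporter transcripts, measured by RT-PCR and capillary electrophoresis of labelled fragments, report endogenous SOX transcription factor activity. Transiently transfected human HepG2 cells receive chemical for 24 h; changes in either direction are fitted relative to DMSO.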

[5] = molecular target: Transcription factor Sp1 (Homo sapiens) (UniProt P08047); experiment: ATG_Sp1_CIS: Attagene CIS-FACTORIAL HepG2 Assay for human Specificity Protein 1 (Sp1) (AID 2282961); conditions: HepG2 Sp1 cis-reporter transcription, actives raise or lower the signal
Sequence of Transcription factor Sp1 (Homo sapiens) (P08047 whole entry, looked up): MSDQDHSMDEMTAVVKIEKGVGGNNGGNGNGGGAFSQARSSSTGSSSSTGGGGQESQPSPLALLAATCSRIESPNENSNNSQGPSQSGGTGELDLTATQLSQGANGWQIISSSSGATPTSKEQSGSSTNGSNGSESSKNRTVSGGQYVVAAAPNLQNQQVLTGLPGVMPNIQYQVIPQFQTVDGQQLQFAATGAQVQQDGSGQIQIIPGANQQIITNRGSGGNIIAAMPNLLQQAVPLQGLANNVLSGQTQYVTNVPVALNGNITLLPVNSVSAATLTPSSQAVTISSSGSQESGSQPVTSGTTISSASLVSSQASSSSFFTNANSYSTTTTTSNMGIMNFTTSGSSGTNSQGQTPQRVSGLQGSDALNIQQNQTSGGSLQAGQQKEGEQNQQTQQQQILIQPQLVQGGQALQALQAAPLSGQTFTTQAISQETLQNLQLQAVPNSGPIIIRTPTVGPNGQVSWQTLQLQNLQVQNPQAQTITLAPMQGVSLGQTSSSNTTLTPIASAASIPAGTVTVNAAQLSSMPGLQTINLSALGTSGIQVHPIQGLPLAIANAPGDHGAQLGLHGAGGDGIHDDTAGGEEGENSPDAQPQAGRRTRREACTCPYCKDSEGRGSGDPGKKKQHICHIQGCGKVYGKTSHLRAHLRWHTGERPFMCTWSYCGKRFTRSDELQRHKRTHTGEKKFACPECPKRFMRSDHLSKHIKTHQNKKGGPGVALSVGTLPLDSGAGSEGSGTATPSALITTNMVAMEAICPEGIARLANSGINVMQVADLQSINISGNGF
Summary of the method: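 Read-out is reporter transcript level, measured by RT-PCR and fluorescent capillary electrophoresis after 24 h chemical treatment. System: transiently transfected HepG2 cells reporting endogenous transcription factor activity; gain or loss fitted against DMSO baseline.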

[6] = ATG_SREBP_CIS: Attagene CIS-FACTORIAL HepG2 Assay for human Sterol Regulatory Element Binding (SREBP) (AID 2282962); conditions: HepG2 Attagene cis-factorial SREBP reporter, mRNA; actives raise or lower the signal
Summary of the method: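 Endogenous factor activity is measured in HepG2 through multiplexed reporter units under cis-element control. Following a 24 h incubation, reporter transcripts are reverse-transcribed, PCR-amplified and sized by capillary electrophoresis; activity is fitted in both directions relative to DMSO.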

[7] = molecular target: Signal transducer and activator of transcription 3 (Homo sapiens) (UniProt P40763); experiment: ATG_STAT3_CIS: Attagene CIS-FACTORIAL HepG2 Assay for human Signal Transducer and Activator of Transcription 3 (STAT3) (AID 2282963); conditions: HepG2, Attagene cis-factorial STAT3 reporter transcription; actives raise or lower the signal
Sequence of Signal transducer and activator of transcription 3 (Homo sapiens) (P40763 whole entry, looked up, the tested form may be a part): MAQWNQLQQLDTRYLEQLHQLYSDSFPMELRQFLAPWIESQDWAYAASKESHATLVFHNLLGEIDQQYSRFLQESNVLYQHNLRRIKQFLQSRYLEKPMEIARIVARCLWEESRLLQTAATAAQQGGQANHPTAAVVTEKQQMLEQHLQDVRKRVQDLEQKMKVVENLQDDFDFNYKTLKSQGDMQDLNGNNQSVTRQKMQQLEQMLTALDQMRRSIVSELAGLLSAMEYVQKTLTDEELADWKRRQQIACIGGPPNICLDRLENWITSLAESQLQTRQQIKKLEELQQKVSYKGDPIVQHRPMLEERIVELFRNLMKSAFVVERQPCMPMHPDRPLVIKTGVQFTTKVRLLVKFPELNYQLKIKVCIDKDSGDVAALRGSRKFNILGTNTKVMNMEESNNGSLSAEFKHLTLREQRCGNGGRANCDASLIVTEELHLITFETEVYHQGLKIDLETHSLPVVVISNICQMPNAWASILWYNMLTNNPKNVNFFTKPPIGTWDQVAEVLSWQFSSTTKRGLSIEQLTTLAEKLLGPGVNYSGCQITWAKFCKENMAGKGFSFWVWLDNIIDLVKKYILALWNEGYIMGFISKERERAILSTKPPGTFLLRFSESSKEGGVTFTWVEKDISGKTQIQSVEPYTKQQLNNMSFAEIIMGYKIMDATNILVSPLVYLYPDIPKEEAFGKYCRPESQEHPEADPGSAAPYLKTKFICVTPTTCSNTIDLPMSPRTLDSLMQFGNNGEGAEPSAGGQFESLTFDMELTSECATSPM
Summary of the method: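 Fluorescence intensity of 6-FAM-labelled reporter fragments, separated by capillary electrophoresis after RT-PCR, gave the signal. Cells were HepG2 transfected with cis-element reporter units and treated 24 h; fitting was bidirectional relative to DMSO.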

[8] = ATG_TA_CIS: Attagene CIS-FACTORIAL HepG2 Assay for human TA Basal Promoter (AID 2282964); conditions: HepG2 Attagene CIS-factorial TA basal promoter reporter; actives raise or lower the signal
Summary of the method: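 HepG2 cells transiently transfected with multiplexed cis-promoter reporter units, dosed 24 h. Reporter mRNA measured by RT-PCR, 6-FAM labelling, HpaI digestion and capillary electrophoresis; bidirectional fit versus DMSO baseline, serving as background control.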

[9] = ATG_TCF_b_cat_CIS: Attagene CIS-FACTORIAL HepG2 Assay for human T-Cell-Factor with beta-catenin (TCF/b-cat) (AID 2282965); conditions: HepG2 TCF/beta-catenin cis-reporter transcription, actives raise or lower the signal
Summary of the method: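 HepG2, transient MRTU transfection, cis-element-driven reporters (endogenous TFs). 24 h compound exposure. Readout: reporter mRNA by RT-PCR + 6-FAM primer extension, HpaI digest, capillary electrophoresis. Gain/loss fit vs DMSO baseline.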

[10] = ATG_TAL_CIS: Attagene CIS-FACTORIAL HepG2 Assay for human TAL Basal Promoter (AID 2282966); conditions: HepG2 Attagene cis-factorial TAL promoter reporter; actives raise or lower the signal;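 also: background control endpoint measuring basal TAL promoter reporter mRNA not a specific factor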
Summary of the method: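 Basal-promoter background-control endpoint from a multiplexed HepG2 reporter panel. Cells were exposed 24 h, then reporter mRNA was read by RT-PCR/CE fluorescence and fitted in both directions relative to DMSO.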

[11] = ATG_TGFb_CIS: Attagene CIS-FACTORIAL HepG2 Assay for human Transforming Growth Factor (TGF) (AID 2282967); conditions: HepG2 Attagene CIS TGFb reporter, mRNA transcription; actives raise or lower the signal
Summary of the method: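 HepG2 cells transiently transfected with cis-promoter-driven multiplexed reporter units; 24 h compound exposure. Reporter mRNA measured by RT-PCR, 6-FAM labeling, HpaI digestion and capillary electrophoresis; bidirectional fit versus DMSO baseline.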

[12] = ATG_VDRE_CIS: Attagene CIS-FACTORIAL HepG2 Assay for human Vitamin D Receptor Element (VDRE) (AID 2282968); conditions: HepG2 VDRE cis-reporter transcription, actives raise or lower the signal
Summary of the method: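 Compounds were applied for 24 h to HepG2 cells transfected with promoter-regulated reporter units. Total RNA was reverse-transcribed, and reporter amplicons were fluorescently labelled and sized by capillary electrophoresis.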

[13] = molecular target: Steroid hormone receptor ERR1 (Homo sapiens) (UniProt P11474); experiment: ATG_ERRa_TRANS: Attagene TRANS-FACTORIAL HepG2 Assay for human Estrogen-Related Receptor alpha (ERRa) (AID 2282971; active = hit-call score of the fitted dose curve at least 0.9, where 1 is the maximum); conditions: HepG2 Attagene TRANS reporter, ERRa transactivation
Sequence of Steroid hormone receptor ERR1 (Homo sapiens) (P11474 whole entry, looked up, the tested form may be a part): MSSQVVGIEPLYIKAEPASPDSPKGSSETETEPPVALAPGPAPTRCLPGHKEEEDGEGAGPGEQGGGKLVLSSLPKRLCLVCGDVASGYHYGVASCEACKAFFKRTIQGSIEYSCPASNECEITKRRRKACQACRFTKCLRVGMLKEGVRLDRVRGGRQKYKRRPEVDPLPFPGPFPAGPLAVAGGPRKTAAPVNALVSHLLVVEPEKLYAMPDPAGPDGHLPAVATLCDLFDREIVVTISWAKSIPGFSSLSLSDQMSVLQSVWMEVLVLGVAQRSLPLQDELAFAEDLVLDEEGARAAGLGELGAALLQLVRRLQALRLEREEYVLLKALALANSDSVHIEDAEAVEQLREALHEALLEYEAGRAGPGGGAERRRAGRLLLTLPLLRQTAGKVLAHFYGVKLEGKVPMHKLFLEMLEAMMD
Summary of the method: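 HepG2 cells transiently transfected with GAL4-UAS reporter units and chimeric NR-Gal4 constructs; after 24 hour compound incubation, reporter mRNA quantified by RT-PCR, fluorescent labelling and capillary electrophoresis, gain of signal versus DMSO.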

[14] = molecular target: X-box-binding protein 1 (Homo sapiens) (UniProt P17861); experiment: ATG_Xbp1_CIS: Attagene CIS-FACTORIAL HepG2 Assay for human X-box Binding Protein 1 (XBP1) (AID 2282972); conditions: HepG2 XBP1 cis-element reporter, Attagene multiplex; actives raise or lower the signal
Sequence of X-box-binding protein 1 (Homo sapiens) (P17861 whole entry, looked up): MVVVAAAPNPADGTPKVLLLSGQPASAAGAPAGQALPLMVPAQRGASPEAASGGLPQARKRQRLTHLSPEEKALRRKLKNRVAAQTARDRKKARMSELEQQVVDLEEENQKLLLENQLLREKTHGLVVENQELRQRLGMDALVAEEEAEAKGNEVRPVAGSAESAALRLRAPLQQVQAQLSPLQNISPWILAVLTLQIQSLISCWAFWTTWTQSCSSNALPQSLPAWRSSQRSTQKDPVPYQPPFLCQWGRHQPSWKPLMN
Summary of the method: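 Multiplexed cis-reporter readout in transfected HepG2 liver cells. Exposure lasted 24 hours. Activity in either direction was fitted against DMSO as negative control and baseline.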

[15] = ATG_M_19_TRANS: Attagene TRANS-FACTORIAL HepG2 Assay for M19 Transcription Factor (Internal Marker) (AID 2282974; active = hit-call score of the fitted dose curve at least 0.9, where 1 is the maximum); conditions: HepG2 Attagene TRANS-FACTORIAL M19 internal marker reporter
Summary of the method: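 Background-control readout: after 24 h chemical exposure of transfected HepG2 carrying GAL4-driven reporter units, RNA was reverse-transcribed, amplified, fluorescently labeled and sized by capillary electrophoresis; gain-of-signal fit against DMSO.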

[16] = molecular target: Nuclear receptor subfamily 1 group I member 3 (Homo sapiens) (UniProt Q14994); experiment: ATG_CAR_TRANS: Attagene TRANS-FACTORIAL HepG2 Assay for human Constitutive Androstane Receptor (CAR) (AID 2282969; active = hit-call score of the fitted dose curve at least 0.9, where 1 is the maximum;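 also: activators raise reporter mRNA above DMSO so AC50 marks induction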); conditions: HepG2 Attagene TRANS-FACTORIAL CAR reporter
Sequence of Nuclear receptor subfamily 1 group I member 3 (Homo sapiens) (Q14994 whole entry, looked up, the tested form may be a part): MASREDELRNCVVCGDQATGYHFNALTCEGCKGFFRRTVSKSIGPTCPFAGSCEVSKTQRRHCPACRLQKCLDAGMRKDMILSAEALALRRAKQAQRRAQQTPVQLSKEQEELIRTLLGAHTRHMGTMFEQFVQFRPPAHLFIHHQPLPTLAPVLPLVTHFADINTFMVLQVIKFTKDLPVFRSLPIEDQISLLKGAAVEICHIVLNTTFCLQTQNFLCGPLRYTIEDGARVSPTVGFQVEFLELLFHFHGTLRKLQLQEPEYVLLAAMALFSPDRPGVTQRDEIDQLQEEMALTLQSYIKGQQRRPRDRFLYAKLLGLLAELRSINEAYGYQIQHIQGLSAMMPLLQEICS
Summary of the method: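 Transiently transfected HepG2, multiplex TRANS reporters (CAR-Gal4 chimera driving GAL4-UAS reporter). 24 h dosing. Readout: reporter transcript by RT-PCR + capillary electrophoresis, fluorescence intensity; positive direction vs DMSO.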

[17] = ATG_GAL4_TRANS: Attagene TRANS-FACTORIAL HepG2 Assay for GAL4 (Internal Marker) (AID 2282976; active = hit-call score of the fitted dose curve at least 0.9, where 1 is the maximum); conditions: HepG2 Attagene TRANS GAL4 internal marker reporter
Summary of the method: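 Background-control readout: GAL4-UAS reporter transcript in transiently transfected HepG2 cells after 24 h compound exposure. Measured by RT-PCR, 6-FAM primer extension, HpaI digest and capillary electrophoresis; gain-of-signal fit versus DMSO.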

[18] = molecular target: Estrogen-related receptor gamma (Homo sapiens) (UniProt P62508); experiment: ATG_ERRg_TRANS: Attagene TRANS-FACTORIAL HepG2 Assay for human Estrogen-Related Receptor gamma (ERRg) (AID 2282977; active = hit-call score of the fitted dose curve at least 0.9, where 1 is the maximum;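 also: hits increase reporter signal over DMSO so potencies reflect activators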); conditions: HepG2 Attagene TRANS reporter, ERRg transactivation
Sequence of Estrogen-related receptor gamma (Homo sapiens) (P62508 whole entry, looked up, the tested form may be a part): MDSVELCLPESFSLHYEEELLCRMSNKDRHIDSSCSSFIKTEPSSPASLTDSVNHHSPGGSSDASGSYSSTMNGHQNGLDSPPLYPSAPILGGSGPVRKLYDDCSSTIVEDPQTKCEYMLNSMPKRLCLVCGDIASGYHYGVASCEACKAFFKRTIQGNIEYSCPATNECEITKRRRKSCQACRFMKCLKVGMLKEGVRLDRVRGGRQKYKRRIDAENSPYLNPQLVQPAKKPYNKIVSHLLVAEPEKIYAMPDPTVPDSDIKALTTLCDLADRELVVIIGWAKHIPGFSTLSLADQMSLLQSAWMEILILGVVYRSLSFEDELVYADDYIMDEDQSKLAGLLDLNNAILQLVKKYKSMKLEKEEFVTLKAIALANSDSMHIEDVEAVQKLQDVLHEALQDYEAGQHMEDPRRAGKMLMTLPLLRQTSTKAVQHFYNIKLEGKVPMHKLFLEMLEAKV
Summary of the method: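 Induction of reporter transcripts through a chimeric NR-Gal4 protein is quantified in transfected human HepG2 liver cells after 24 h chemical exposure, using RT-PCR with capillary electrophoresis detection and DMSO as baseline.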

[19] = molecular target: Glucocorticoid receptor (Homo sapiens) (UniProt P04150); experiment: ATG_GR_TRANS: Attagene TRANS-FACTORIAL HepG2 Assay for human Glucocorticoid Receptor (GR) (AID 2282978; active = hit-call score of the fitted dose curve at least 0.9, where 1 is the maximum;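 also: activators score as hits since higher reporter transcript over DMSO is fitted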); conditions: HepG2 Attagene TRANS GR reporter, mRNA transcription
Sequence of Glucocorticoid receptor (Homo sapiens) (P04150 whole entry, looked up, the tested form may be a part): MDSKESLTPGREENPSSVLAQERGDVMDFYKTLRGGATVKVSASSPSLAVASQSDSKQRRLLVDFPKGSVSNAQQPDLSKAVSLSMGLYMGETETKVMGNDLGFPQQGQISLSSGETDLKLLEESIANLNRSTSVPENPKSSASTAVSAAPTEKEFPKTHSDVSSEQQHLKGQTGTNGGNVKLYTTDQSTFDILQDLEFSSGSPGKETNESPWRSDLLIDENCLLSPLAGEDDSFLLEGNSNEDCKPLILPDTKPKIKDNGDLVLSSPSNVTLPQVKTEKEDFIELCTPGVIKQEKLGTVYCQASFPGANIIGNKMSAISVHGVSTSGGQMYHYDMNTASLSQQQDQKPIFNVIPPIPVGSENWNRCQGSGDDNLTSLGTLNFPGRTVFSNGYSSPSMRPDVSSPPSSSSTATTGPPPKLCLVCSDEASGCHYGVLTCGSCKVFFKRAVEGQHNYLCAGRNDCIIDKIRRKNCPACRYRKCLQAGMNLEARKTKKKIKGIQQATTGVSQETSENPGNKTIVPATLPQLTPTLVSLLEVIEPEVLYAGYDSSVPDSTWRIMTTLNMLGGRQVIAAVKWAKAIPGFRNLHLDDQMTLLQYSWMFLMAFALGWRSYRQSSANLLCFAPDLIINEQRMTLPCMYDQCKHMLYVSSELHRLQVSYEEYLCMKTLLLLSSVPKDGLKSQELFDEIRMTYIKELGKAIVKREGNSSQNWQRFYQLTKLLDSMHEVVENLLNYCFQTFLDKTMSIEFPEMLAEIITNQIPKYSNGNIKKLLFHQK
Summary of the method: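 Readout is reporter transcript from a chimeric GR-Gal4 acting on GAL4-UAS in transfected human HepG2 liver cells after 24 h exposure, quantified by RT-PCR and capillary electrophoresis. Activation fitted upward against DMSO.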

Measured: AC50

CCC1CCCCC1
not listed: [16] | [17] | [18] | [19]
inactive: all other assays above

CC(=O)O[C@@H]1CC2CCC1(C)C2(C)C (stereo partly drawn)
not listed: [2] | [3] | [6] | [8] | [13] | [18] | [19]
inactive: all other assays above

CCCCCCCCCCCCCCCC(=O)OC/C=C(C)/C=C/C=C(C)/C=C/C1=C(C)CCCC1(C)C
active: [1] 3.09 µM | [12] 2.37 µM
not listed: [2] | [3] | [13] | [18] | [19]
inactive: all other assays above

CCCCCCC(O)CCCCCCCCCCC(=O)O (stereo not drawn)
active: [2] 18 µM
not listed: [14] | [15] | [17]
inactive: all other assays above

CCCCCCCCCC(C)C=O (stereo not drawn)
active: [1] 51.1 µM
not listed: [2] | [3] | [6] | [13] | [16] | [17] | [18]
inactive: all other assays above

CC1(C)COCN1
not listed: [3] | [13] | [17] | [18] | [19]
inactive: all other assays above

Cc1cc(=O)oc2cc(N(C)C)ccc12
active: [6] 100 µM
not listed: [9] | [10] | [13] | [14] | [15] | [16] | [18]
inactive: all other assays above

CCC(=O)O[C@@H]1C[C@H]2CC[C@]1(C)C2(C)C
not listed: [3] | [9] | [12] | [13] | [17] | [18]
inactive: all other assays above
